# In publication PMC7862700, “An all-to-all approach to the identification of sequence-specific readers for epigenetic DNA modifications on cytosine”:
# Experiments:
# Assay in all cases: DAPPL (digital affinity profiling via proximity ligation, sequencing); 10 mM Tris-HCl pH 7.5, 50 mM NaCl, 1 mM DTT, 4% glycerol, room temperature, 30 min; GST-TFs on glutathione beads, 16-mer random dsDNA library, 0.1% formaldehyde crosslink after washing; high values mean tight binding
# FEV = target: T1, FEV (Homo sapiens, UniProt Q99581 1-238); conditions: protein: recombinant; tags: N-terminal GST; dsDNA, one strand shown
# T1 sequence: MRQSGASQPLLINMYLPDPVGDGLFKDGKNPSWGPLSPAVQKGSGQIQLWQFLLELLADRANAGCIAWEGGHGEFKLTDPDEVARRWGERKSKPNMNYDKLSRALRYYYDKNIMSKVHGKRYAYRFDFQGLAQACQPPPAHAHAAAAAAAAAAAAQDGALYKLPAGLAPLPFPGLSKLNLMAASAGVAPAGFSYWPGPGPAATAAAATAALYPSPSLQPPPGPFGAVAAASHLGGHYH
# Procedure, shortened: (§1)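 The binding signal reported is, for every hexamer, its read frequency for a factor over its read frequency for the tag-only sample. Reads came from pools of yeast-expressed, GST-fused human transcription factors on glutathione beads, barcoded with DNA and mixed with that sample, which were incubated with 200 nmole of a random double-stranded 16-mer DNA library in Tris/NaCl/DTT/glycerol buffer at room temperature for 30 min. After washing, the pools were crosslinked with 0.1% formaldehyde, proximity-ligated with BsaI/T4 ligase for 1 h at 37 °C, PCR-amplified and sequenced on an Illumina NextSeq500.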
# ETV5 = ETV5 (Homo sapiens, UniProt P41161 1-510); conditions: protein: recombinant; tags: N-terminal GST; dsDNA, one strand shown
# ETV5, sequence (P41161 whole entry): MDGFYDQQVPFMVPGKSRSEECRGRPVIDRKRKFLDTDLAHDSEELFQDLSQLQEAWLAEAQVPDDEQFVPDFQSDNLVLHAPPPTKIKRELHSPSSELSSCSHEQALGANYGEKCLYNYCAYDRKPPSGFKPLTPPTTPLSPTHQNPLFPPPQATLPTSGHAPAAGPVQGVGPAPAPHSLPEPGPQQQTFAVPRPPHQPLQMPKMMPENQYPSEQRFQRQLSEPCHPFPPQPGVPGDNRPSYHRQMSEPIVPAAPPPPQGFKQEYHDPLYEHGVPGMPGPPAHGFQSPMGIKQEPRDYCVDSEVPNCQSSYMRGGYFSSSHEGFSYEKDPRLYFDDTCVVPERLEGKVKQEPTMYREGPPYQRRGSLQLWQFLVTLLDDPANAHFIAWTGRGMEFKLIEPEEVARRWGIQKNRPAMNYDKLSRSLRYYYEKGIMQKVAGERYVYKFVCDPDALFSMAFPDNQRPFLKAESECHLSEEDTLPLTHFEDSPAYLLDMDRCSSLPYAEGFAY
# Procedure, shortened: as §1
# HSF1 = HSF1 (Homo sapiens, UniProt Q00613 1-529); conditions: protein: recombinant; tags: N-terminal GST; chain copies: 3; dsDNA, one strand shown
# HSF1, sequence (Q00613 whole entry): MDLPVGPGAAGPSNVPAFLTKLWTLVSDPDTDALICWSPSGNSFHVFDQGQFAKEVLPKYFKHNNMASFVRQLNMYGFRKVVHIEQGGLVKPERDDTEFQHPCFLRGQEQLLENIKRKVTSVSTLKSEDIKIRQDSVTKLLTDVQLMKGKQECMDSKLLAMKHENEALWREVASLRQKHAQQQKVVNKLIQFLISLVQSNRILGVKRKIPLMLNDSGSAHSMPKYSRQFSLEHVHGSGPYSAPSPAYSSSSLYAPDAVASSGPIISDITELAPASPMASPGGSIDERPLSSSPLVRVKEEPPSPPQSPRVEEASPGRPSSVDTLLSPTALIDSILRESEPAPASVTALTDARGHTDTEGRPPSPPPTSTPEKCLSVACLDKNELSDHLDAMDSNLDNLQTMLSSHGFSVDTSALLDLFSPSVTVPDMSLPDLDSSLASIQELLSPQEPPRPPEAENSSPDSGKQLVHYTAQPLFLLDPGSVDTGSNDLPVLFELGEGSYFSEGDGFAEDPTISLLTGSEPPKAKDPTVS
# Procedure, shortened: as §1
# SPIC = target: T2, SPIC (Homo sapiens, UniProt Q8N5J4 1-248); conditions: protein: recombinant; tags: N-terminal GST; dsDNA, one strand shown
# T2 sequence: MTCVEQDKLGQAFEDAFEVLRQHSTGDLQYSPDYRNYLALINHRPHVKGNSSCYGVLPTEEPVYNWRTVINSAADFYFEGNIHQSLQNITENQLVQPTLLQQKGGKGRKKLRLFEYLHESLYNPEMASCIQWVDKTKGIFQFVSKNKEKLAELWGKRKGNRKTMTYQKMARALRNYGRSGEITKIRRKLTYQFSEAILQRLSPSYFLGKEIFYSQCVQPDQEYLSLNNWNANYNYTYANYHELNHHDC
# Procedure, shortened: as §1
# ELF4 = ELF4 (Homo sapiens, UniProt Q99607 1-663); conditions: protein: recombinant; tags: N-terminal GST; dsDNA, one strand shown
# ELF4, sequence (Q99607 whole entry): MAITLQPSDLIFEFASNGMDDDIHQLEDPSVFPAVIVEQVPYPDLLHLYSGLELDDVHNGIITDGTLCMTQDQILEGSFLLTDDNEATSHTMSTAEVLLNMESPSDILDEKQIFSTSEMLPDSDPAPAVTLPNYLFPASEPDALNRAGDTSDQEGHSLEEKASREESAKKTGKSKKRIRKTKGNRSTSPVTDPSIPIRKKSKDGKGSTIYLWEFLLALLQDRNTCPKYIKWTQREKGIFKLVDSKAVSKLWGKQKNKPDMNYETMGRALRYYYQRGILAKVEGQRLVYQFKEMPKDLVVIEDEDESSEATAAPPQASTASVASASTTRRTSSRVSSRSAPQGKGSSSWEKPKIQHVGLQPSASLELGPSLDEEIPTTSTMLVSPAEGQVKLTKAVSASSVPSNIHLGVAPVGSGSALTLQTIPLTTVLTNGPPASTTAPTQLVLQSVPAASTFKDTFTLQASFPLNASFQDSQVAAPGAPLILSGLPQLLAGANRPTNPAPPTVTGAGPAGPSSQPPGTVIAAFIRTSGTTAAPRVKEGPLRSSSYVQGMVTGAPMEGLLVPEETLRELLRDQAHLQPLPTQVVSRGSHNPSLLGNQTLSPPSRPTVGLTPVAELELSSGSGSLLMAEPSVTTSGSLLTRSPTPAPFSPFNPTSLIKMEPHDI
# Procedure, shortened: as §1
# ELK4 = target: T3, ELK4 (Homo sapiens, UniProt P28324-2 1-405); conditions: protein: recombinant; tags: N-terminal GST; dsDNA, one strand shown
# T3 sequence: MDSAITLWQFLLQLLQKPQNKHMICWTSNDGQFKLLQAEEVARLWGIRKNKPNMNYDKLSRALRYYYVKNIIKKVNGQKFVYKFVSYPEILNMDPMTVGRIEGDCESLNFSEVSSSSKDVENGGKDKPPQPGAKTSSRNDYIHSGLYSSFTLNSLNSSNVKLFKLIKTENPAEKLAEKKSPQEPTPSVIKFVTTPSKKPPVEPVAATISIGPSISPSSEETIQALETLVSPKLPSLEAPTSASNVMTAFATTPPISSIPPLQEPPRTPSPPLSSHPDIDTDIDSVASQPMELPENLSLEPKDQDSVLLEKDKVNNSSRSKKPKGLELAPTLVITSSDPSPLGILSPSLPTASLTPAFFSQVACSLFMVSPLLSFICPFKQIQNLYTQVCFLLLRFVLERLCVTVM
# Procedure, shortened: as §1
# ETV2 = target: T4, ETV2 (Homo sapiens, UniProt O00321 1-342); conditions: protein: recombinant; tags: N-terminal GST; dsDNA, one strand shown
# T4 sequence: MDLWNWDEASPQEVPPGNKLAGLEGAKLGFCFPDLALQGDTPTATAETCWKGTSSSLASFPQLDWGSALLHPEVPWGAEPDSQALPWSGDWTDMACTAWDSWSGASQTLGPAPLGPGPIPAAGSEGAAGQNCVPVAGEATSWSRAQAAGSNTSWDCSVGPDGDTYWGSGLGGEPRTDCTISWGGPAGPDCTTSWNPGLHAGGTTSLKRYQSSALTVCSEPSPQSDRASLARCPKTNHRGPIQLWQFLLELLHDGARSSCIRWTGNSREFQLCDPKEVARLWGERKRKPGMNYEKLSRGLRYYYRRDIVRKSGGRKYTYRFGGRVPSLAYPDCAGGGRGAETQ
# Procedure, shortened: as §1
# ELF3 = target: T5, ELF3 (Homo sapiens, UniProt P78545 1-371); conditions: protein: recombinant; tags: N-terminal GST; dsDNA, one strand shown
# T5 sequence: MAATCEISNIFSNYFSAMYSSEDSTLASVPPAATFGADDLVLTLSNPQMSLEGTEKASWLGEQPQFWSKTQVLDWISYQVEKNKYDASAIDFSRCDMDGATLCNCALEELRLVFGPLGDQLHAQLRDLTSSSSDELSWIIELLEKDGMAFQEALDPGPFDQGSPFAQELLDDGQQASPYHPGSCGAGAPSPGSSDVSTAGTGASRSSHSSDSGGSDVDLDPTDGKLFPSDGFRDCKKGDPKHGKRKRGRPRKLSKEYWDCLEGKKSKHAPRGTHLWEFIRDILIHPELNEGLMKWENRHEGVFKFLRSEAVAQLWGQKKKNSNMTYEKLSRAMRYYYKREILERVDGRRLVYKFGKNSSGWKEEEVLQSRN
# Procedure, shortened: as §1
# ETV1 = ETV1 (Homo sapiens, UniProt P50549 1-477); conditions: protein: recombinant; tags: N-terminal GST; dsDNA, one strand shown
# ETV1, sequence (P50549 whole entry): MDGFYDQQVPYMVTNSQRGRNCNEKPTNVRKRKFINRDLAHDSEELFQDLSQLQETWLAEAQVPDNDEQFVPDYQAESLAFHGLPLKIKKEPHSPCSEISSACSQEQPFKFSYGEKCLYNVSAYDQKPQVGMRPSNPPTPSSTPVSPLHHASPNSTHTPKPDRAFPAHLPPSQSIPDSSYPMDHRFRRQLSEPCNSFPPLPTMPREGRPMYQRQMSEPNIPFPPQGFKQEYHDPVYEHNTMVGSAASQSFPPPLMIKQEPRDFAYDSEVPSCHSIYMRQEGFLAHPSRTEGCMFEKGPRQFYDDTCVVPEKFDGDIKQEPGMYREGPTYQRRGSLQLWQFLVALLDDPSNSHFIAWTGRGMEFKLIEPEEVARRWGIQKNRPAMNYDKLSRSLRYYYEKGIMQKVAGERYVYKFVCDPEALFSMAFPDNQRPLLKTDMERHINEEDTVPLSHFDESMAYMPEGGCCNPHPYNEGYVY
# Procedure, shortened: as §1
# ERF = target: T6, ERF (Homo sapiens, UniProt P50548 1-548); conditions: protein: recombinant; tags: N-terminal GST; dsDNA, one strand shown
# T6 sequence: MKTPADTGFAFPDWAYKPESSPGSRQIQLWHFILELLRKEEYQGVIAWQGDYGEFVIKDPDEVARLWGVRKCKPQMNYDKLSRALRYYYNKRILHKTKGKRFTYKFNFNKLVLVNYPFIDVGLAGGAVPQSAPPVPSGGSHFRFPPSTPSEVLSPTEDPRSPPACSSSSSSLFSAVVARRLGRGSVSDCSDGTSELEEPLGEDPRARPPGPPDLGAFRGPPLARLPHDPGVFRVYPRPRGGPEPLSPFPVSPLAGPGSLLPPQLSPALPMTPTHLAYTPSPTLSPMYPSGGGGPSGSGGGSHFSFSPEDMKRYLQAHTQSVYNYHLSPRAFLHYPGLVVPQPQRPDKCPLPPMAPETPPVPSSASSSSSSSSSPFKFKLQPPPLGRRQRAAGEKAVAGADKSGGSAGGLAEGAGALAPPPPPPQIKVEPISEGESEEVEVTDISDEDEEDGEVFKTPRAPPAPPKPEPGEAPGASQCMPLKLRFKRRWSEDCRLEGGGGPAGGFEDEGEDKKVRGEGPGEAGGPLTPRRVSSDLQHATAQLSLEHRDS
# Procedure, shortened: as §1
# ETV3L = target: T7, ETV3L (Homo sapiens, UniProt Q6ZN32 1-361); conditions: protein: recombinant; tags: N-terminal GST; dsDNA, one strand shown
# T7 sequence: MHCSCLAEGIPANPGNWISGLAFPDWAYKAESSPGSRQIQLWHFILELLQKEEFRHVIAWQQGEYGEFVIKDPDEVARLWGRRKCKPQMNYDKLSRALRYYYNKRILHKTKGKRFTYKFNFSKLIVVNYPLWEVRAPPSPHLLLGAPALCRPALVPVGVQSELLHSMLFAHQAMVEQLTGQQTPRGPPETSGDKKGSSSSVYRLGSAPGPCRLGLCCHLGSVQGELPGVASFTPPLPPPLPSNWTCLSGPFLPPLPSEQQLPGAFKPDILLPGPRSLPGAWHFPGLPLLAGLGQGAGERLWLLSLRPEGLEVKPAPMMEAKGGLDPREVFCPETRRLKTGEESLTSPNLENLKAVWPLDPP
# Procedure, shortened: as §1
# ETS2 = target: T8, ETS2 (Homo sapiens, UniProt P15036 1-469); conditions: protein: recombinant; tags: N-terminal GST; dsDNA, one strand shown
# T8 sequence: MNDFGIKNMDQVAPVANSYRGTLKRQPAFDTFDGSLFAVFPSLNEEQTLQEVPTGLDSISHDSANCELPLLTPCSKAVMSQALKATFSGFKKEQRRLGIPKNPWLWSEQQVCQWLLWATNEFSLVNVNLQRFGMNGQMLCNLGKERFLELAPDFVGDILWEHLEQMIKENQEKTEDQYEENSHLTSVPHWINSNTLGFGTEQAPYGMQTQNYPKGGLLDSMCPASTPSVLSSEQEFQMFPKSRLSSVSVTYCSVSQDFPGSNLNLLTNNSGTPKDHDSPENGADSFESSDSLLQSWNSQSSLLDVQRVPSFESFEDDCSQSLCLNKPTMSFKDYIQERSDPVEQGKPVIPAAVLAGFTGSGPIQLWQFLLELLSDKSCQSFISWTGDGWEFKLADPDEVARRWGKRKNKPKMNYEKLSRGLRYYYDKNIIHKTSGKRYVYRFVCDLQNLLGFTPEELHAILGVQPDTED
# Procedure, shortened: as §1
# SPDEF = target: T9, SPDEF (Homo sapiens, UniProt O95238 1-335); conditions: protein: recombinant; tags: N-terminal GST; dsDNA, one strand shown
# T9 sequence: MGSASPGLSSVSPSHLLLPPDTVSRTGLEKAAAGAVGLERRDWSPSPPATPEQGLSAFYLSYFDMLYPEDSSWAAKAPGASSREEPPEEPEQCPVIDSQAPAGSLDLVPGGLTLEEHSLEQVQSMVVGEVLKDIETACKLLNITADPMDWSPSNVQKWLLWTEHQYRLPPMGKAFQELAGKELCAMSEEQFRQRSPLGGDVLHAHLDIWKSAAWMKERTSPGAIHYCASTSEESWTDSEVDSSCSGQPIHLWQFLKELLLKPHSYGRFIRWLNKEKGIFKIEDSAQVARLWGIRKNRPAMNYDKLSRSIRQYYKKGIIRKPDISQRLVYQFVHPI
# Procedure, shortened: as §1
# ETV7 = target: T10, ETV7 (Homo sapiens, UniProt Q9Y603 1-341); conditions: protein: recombinant; tags: N-terminal GST; dsDNA, one strand shown
# T10 sequence: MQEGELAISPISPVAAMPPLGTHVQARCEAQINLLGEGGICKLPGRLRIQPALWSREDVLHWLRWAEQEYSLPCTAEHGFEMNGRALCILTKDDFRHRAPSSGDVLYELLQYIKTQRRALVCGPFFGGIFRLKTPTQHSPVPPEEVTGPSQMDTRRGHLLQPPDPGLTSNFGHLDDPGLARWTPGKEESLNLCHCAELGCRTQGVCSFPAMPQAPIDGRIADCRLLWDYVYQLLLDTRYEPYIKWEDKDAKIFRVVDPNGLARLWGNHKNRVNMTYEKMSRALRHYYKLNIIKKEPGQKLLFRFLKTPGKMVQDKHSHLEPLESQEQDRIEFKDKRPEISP
# Procedure, shortened: as §1
# ELF5 = target: T11, ELF5 (Homo sapiens, UniProt Q9UKW6-2 1-255); conditions: protein: recombinant; tags: N-terminal GST; dsDNA, one strand shown
# T11 sequence: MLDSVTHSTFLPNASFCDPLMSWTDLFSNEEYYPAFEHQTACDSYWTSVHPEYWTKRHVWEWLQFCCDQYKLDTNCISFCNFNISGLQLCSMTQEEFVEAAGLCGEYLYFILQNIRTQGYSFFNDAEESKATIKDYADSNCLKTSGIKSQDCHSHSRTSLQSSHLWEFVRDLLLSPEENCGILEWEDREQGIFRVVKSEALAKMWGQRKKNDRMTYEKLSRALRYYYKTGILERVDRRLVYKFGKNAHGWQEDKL
# Procedure, shortened: as §1
# ETV3 = target: T12, ETV3 (Homo sapiens, UniProt P41162-2 1-143); conditions: protein: recombinant; tags: N-terminal GST; dsDNA, one strand shown
# T12 sequence: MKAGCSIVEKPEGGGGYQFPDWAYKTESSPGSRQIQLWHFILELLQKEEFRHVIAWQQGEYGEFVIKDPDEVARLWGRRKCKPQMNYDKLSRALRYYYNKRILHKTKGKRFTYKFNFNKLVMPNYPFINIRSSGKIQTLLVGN
# Procedure, shortened: as §1
# ETV6 = ETV6 (Homo sapiens, UniProt P41212 1-452); conditions: protein: recombinant; tags: N-terminal GST; dsDNA, one strand shown
# ETV6, sequence (P41212 whole entry): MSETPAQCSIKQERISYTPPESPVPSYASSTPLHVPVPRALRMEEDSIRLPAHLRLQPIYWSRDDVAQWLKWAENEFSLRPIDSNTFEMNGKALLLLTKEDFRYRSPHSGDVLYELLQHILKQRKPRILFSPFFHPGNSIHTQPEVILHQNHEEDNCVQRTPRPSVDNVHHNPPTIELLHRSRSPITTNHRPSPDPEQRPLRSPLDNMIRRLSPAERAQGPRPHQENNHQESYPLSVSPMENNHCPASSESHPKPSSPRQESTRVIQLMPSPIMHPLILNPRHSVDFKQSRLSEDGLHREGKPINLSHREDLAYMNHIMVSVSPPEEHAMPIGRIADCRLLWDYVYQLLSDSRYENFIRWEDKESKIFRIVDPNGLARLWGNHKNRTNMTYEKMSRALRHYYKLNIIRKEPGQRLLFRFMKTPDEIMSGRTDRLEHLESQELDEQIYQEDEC
# Procedure, shortened: as §1
sequence,measurement,setting,value
CCACTG,binding signal,FEV,"1.19 fold enrichment (6-mer frequency, TF over GST control)"
same,binding signal,ETV5,"1.15 fold enrichment (6-mer frequency, TF over GST control)"
same,binding signal,HSF1,"1.08 fold enrichment (6-mer frequency, TF over GST control)"
same,binding signal,SPIC,"1.34 fold enrichment (6-mer frequency, TF over GST control)"
same,binding signal,ELF4,"1.2 fold enrichment (6-mer frequency, TF over GST control)"
same,binding signal,ELK4,"1.18 fold enrichment (6-mer frequency, TF over GST control)"
same,binding signal,ETV2,"1.17 fold enrichment (6-mer frequency, TF over GST control)"
same,binding signal,ELF3,"1.04 fold enrichment (6-mer frequency, TF over GST control)"
same,binding signal,ETV1,"1.31 fold enrichment (6-mer frequency, TF over GST control)"
same,binding signal,ERF,"1.22 fold enrichment (6-mer frequency, TF over GST control)"
same,binding signal,ETV3L,"1.15 fold enrichment (6-mer frequency, TF over GST control)"
same,binding signal,ETS2,"1.16 fold enrichment (6-mer frequency, TF over GST control)"
same,binding signal,SPDEF,"1.14 fold enrichment (6-mer frequency, TF over GST control)"
same,binding signal,ETV7,"1.1 fold enrichment (6-mer frequency, TF over GST control)"
same,binding signal,ELF5,"1.09 fold enrichment (6-mer frequency, TF over GST control)"
same,binding signal,ETV3,"1.15 fold enrichment (6-mer frequency, TF over GST control)"
same,binding signal,ETV6,"1.22 fold enrichment (6-mer frequency, TF over GST control)"
